# Results as given in PubChem BioAssay (NCI).
# About 83,000 compounds went through this panel and 20% of them were active in at least one assay; those are over-represented in the sample as a whole.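 Interpretation: 100, growth as untreated; towards 0, rising growth inhibition; 0, no net growth; 0 to -100, cell death. Compounds scoring below 10 were considered active.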 Unmarked numbers belong to inactive results. Calls of active or inactive are those of the source.
# Tested on: HL-60(TB) leukemia
# Experiment: NCI-60 one-dose screen, 48 h (100 = growth as untreated, 0 = no growth, -100 = all killed)
# Settings: 10 µM unless noted
row,SMILES,growth
1,O=C(Nc1cccc(C2=NCCN2)c1)c1ccc(N=Nc2ccc(C(=O)Nc3cccc(C4=NCCN4)c3)cc2)cc1,42.5%
2,CN(C)CCN1C(=O)c2ccc3c4c(ccc(c24)C1=O)C(=O)N(CCN=C=S)C3=O,-51.1% (active)
3,COc1cccc(CNc2nnc(C)c(C)n2)c1O,95.9%
4,O=S(=O)(NCCNc1nccc(-c2c(-c3cccc(O)c3)nc3sccn23)n1)c1ccc(F)cc1,86.5%
5,O=C(Nc1ccc(-n2cc(-c3ccncc3)c(-c3ccc(O)c(Cl)c3)n2)cc1)c1cc(Cl)cc(Cl)c1,28.1%
6,Cc1cc(C)c(O)c(C(=O)CC(Br)C(=O)O)c1 (configuration not stated),79.8%
7,Cc1cccc(-c2nc(Nc3ccc4ncsc4c3)c3ccccc3n2)n1,62.5%
8,COc1cccc(Nc2ccnc3[nH]c4ccc([N+](=O)[O-])cc4c23)c1,35.4%
9,N#Cc1c(-c2ccccc2)nc(SCC(=O)Nc2nc(-c3ccc(Cl)cc3)cs2)[nH]c1=O,96.1%
10,COc1cc(NC(C)CCCN)c2ncccc2c1Oc1ccc(Cl)cc1 (configuration not stated),94.8%
11,COC(=O)c1ccc2[nH]c(O)c(C(=Nc3ccc(N(C)C(=O)CN4CCN(C)CC4)cc3)c3ccc(N)cc3)c2c1,110%
12,O=C(Nc1ccccc1O)c1ccc(CNc2ccnc(C(F)(F)F)c2)cc1,-32.9% (active)
13,CC1CC=CCC1C1OCC(C)(C)CO1 (configuration not stated),91.8%
14,CCOC(=O)c1cnn(CC(O)CC)c1NC(=O)NCc1ccccc1C(F)(F)F (configuration not stated),76.4%
15,CCC(C)N(c1ccc(Cl)cc1)c1nc(-c2ccc(Br)cc2)cs1 (configuration not stated),100%
16,NC(N)=N/N=C(/c1ccccc1)c1ccc(N)cc1,98.1%
17,Cc1ccc(-c2csc(NC(=O)CCCCl)n2)cc1,109%
18,Cc1ccc(/C(CS(=O)(=O)c2ccc(C)cc2)=N\O)cc1,99%
19,COc1cc(/C(Cl)=C/C=C/C(=O)c2c(C)[n+]([O-])c3ccc(Cl)cc3[n+]2[O-])cc(OC)c1OC,11.9%

row,SMILES,growth
1,COc1cc2c(cc1OCCCCCN1CCN(c3ncnc4ccccc34)CC1)N=CC1CCCN1C2=O (configuration not stated),-25.8% (active)
2,C=CCn1c2ccccc2c2c3c(c4c5ccccc5n(CC=C)c4c21)C(=O)N(O)C3=O,-39.5% (active)
3,COC(=O)c1nc(-c2ccccc2)oc1S(=O)(=O)n1nc(-c2ccccc2)cc1N,58.9%
4,COc1cc2cc(NCc3ccc(OC(F)F)cc3)nc(C)c2cc1OC,38.7%
5,COc1ccc(OC)c([N+](=O)[O-])c1C=O,88.2%
6,N#C/C(=N\Nc1ccc(Cl)cc1)C(=O)Nc1cc(-c2ccccc2)nn1-c1ccccc1,27.5%
7,O=C(O)c1cc(N=Nc2ccc(-c3ccc(N=Nc4c(S(=O)(=O)O)cc5ccc(Nc6ccccc6)cc5c4O)cc3)cc2)ccc1O,98.9%
8,COc1ccc2cc(-c3ccnc4c(N=Nc5ccc(Cl)cc5)c(N)nn34)ccc2c1,98.8%
9,COc1ccc(C(=O)C(C)C)c2ccccc12,78.9%
10,CN(C)CCN=c1nc2c(c(N)n1-c1ccccc1)c(=S)n(-c1ccccc1)c(=S)n2-c1ccccc1,36.6%
11,COc1cccc(/C=C2/C(=O)N(Cc3ccco3)SC2=S)c1OC,94.5%
12,COc1ccc(/C=C/C(=O)c2ccc(-n3cc(CN4CCN(c5cc6c(cc5F)c(=O)c(C(=O)O)cn6C5CC5)CC4)nn3)cc2)cc1OC,45.1%
13,CCn1c(C)nc([N+](=O)[O-])c1Sc1nc(N)nc2nc[nH]c12,50.9%
14,Cc1cnc(C=O)c2cccc([N+](=O)[O-])c12,66.1%
15,C=C1C(=O)O[C@H]2[C@H]1CC/C(COC(=O)CCCCCCC(=O)OC/C1=C/CC[C@@]3(C)O[C@H]3[C@H]3OC(=O)C(=C)[C@@H]3CC1)=C\CC[C@@]1(C)O[C@@H]21,-13.8% (active)
16,O=C1/C(=C/c2ccc(Cl)cc2)CN(C(=O)CCN2CCC(=NO)CC2)C/C1=C\c1ccc(Cl)cc1,-13% (active)
17,CN1CCN(Cc2ccc(NC(=O)c3cncc(C#Cc4cnc(N)c5ccncc45)c3)cc2C(F)(F)F)CC1,-9.61% (active)
18,CC(C)(C)NCC(O)COc1c(Br)c(Br)c(Br)c2c1OC(C)(C)C2 (configuration not stated),-59.3% (active)
